Screens as filed in PubChem BioAssay.
GC-B act – GC-B (human) receptor activation; 370,000 compounds, 0.11% hits; HEK293-GC-B cells, CNP EC30, cGMP TR-FRET; 0% at EC30 CNP, 100% saturating CNP; activation, % at 10 µM;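 active = activation at 10 µM reaching about 35% in either raw or pattern-adjusted values, limit read from the data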
GC-A act – GC-A (human) enzyme activation; P16066; HEK293 GC-A cells, cGMP TR-FRET, EC30 ANP; 0% at EC30 ANP, 100% saturating ANP; activation, % at 10 µM; 370,000 compounds, 0.14% hits; in the data active = activation above about 40%
Rce1 inh – inhibitors of yeast Ras-converting enzyme; Q03530; yeast membranes, quenched prenylated peptide cleavage fluorescence; calls only; 290,000 compounds, 0.27% hits;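 active = fall in fluorescence gain of 50% or more versus controls, with final raw signal at or below 3038400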;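 note: plate controls were neutral control wells for no effect and wells lacking membranes for full effect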
PLCb3 inh – PLC-beta3 (human) inhibition, primary screen. Q01970. Purified PLC-beta3, fluorogenic substrate, fluorescence. inhibition, % at 12.2 µM. 370,000 compounds, 0.18% hits. AID 720704; in the data active = inhibition above about 11%;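 note: 0% = median of compound wells on plate and 100% = full blocker control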
M18AAP inhibitor – blocks P. falciparum M18 aspartyl aminopeptidase. recombinant PfM18AAP, H-Glu-NHMec fluorogenic cleavage. inhibition, % at 7.35 µM. 290,000 compounds, 1.2% hits;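 active = inhibition above the campaign mean inhibition over all tested compounds plus 3 SD, cut at about 28% in these data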;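 note: 0% = plate median of test compound wells and 100% = 2 mM ZnCl2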
PLCg1 inh – blocks human PLC-gamma1 enzyme activity. P19174. AID 720700. 370,000 compounds, 0.84% hits. inhibition, % at 12.2 µM. purified PLC-gamma1, fluorogenic substrate, fluorescence; in the data active = inhibition above about 9.5%
Active calls of the source: *; i = inactive; / = not tested or not shown; + = active, no number. Most compounds without a hit are left out; they make up all but 2.2% or so of the library.

SMILES	GC-B act	GC-A act	Rce1 inh	PLCb3 inh	M18AAP inhibitor	PLCg1 inh
CCOC(=O)N1CCN(C(=O)C[C@H]2C[C@@]3(C(=O)OC)C(=C[C@H](COCc4ccccc4)O[C@@H]3C)N(CCc3ccc(OC)c(OC)c3)C2=O)CC1	6	6	/	2	/	-1
COc1ccc(-c2n[nH]c(=S)n2-c2ccc3c(c2)OCCO3)cc1	2	3	/	0	30*	-1
Cc1cc(/C=N/NC(=O)c2cc3ccccc3o2)c(C)n1C	-2	2	i	-119	30*	-77
O=C(NCc1ccccn1)c1cc2n(n1)C(C(F)(F)F)CC(c1ccco1)N2 (stereo not given)	-4	0	i	-27	31*	-22
CC(C(=O)Nc1ccc(C(=O)O)c(O)c1)N1C(=O)/C(=C\c2ccco2)SC1=S (stereo not given)	/	/	i	/	28*	/
COc1cc2c(cc1OC)[C@@H](NC(=O)c1ccncc1)[C@H](C)[C@H]2c1ccccc1	-4	1	/	-4	/	0
O=C(CCc1ccccc1)N[C@H]1[C@@H](O)CCC[C@]12C(=O)N(Cc1ccccc1)c1ccccc12	-13	-15	/	-6	/	2
CCc1ccc(Nc2nnc(SC3CCOC3=O)s2)cc1 (stereo not given)	1	48*	i	1	5	1
Cn1c2ccccc2c2cnn(CC(=O)N3CCCCC3)c(=O)c21	2	2	i	-6	5	0
CCOc1c2ccc(C(=O)NCc3ccco3)cc2nn1CCOC	-1	4	+	-439	5	-325
Cc1ccccc1Cn1cc(CN2[C@H](C)COc3cc(Br)ccc3S2(=O)=O)nn1	0	-4	/	1	/	0
Cc1ccc(S(=O)(=O)Nn2c(O)c(C=C3N=c4ccccc4=N3)sc2=S)cc1	-5	-6	i	-23	15	-13
CC1(C)OC(=O)C2(Cc3ccccc3N3CCCCC32)C(=O)O1 (stereo not given)	0	-4	/	-14	29*	-7
O=C(c1cnn2c(C(F)(F)F)cc(-c3cccs3)nc12)N1CCN(Cc2ccccc2)CC1	46*	51*	i	-94	1	-69
Cc1nc(N)sc1-c1csc(Nc2cccc(O)c2)n1	-1	0	i	-19	31*	-8
CCCCNc1c(-c2ccc(SC(C)CC)c(OC)c2)nc2ccc(C)cn12 (stereo not given)	-4	23	+	i	/	i
COc1ccccc1C(=O)N1CCC2CCN(C(=O)c3ccccc3)C2C1 (stereo not given)	-6	5	/	-1	/	2
COc1cccc2[nH]c(C(=O)NC(C)c3ccccc3)cc12 (stereo not given)	-1	3	+	-211	-1	-145
O=C(c1cn(-c2ccccc2)nc1-c1cccs1)N1CCN(c2ccccn2)CC1	8	0	+	1	6	2
O=S1(=O)C=CCN1Cc1cn(Cc2ccc(C(F)(F)F)cc2)nn1	-2	1	/	1	/	-3
CCOc1ccc(N2CSC3=C(C#N)C(c4ccco4)CC(=O)N3C2)cc1 (stereo not given)	-6	-7	i	-61	33*	-31
Nc1ccc2c(c1)Cc1cc([N+](=O)[O-])ccc1-2	-6	11	i	-204	5	-189
CC(C)c1ccccc1NC(=O)CCc1nc2ccccc2s1	1	-1	i	-4	30*	-5
COC(=O)C1CN(Cc2ccc(F)cc2)CCS(=O)(=O)N1Cc1cn(Cc2ccc(C)cc2)nn1 (stereo not given)	10	-6	/	5	/	2
CC(C)(C)C(=O)Cn1ncc(N2CCOCC2)c(Br)c1=O	-2	5	i	-3	4	2
CC(C)N1CCCCC(NC(=O)c2cccc(C(F)(F)F)c2)C1=O (stereo not given)	-2	1	/	6	/	1
CC1(C)CC(Cc2ccc(C(=O)c3ccccc3)cc2)N(C(=O)OC(C)(C)C)N1 (stereo not given)	4	2	/	9	/	11*
CNc1ccc(C(=O)OCC(=O)NC(=O)NC2CCCC2)cc1[N+](=O)[O-]	-1	-2	/	-5	/	13*
CCOC(=O)N1CCN(C2=C(NS(=O)(=O)c3ccc(C)cc3)C(=O)c3ccccc3C2=O)CC1	-2	3	i	-6	31*	-3
